The results in this text go back to PubChem BioAssay (Tox21).

Results filed as inconclusive are left out. Some compounds were tested as several samples or in several runs, with calls that do not always agree. Active and inactive are the calls of the source. Calls follow the shape of the full dose curve. Residues, ends and D or L forms follow the SMILES beside them.

Test [1] addresses Acetylcholinesterase (Homo sapiens) (UniProt P22303). Description: Acetylcholinesterase (AChE) small molecule antagonists: colormetric cell-based qHTS assay (AID 1347395). Also: nearly all actives have a fitted effect of over 30% in size. Also: potency is read from the fitted curve at half-maximal effect. Summed up:
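AChE inhibition read colorimetrically via DTNB–thiocholine in SH-SY5Y cells. Compound 30 min, substrate 90 min, both 37 C.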

Test [2] has the same target. Description: Acetylcholinesterase (AChE) small molecule antagonists: enzyme-based qHTS assay (AID 1347397). Also: nearly all actives have a fitted effect of over 55% in size. To be noted: Potency: AChE enzyme activity inhibition; outcome: AChE enzyme activity inhibition. Summed up: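 rhAChE 50 mU/mL (dispensed) + cpd or DMSO, 30 min RT; add DTNB/acetylthiocholine cocktail, 10 min RT; colorimetric thiocholine readout. qHTS, 1536-well format.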

Test [3] has the same target. Description: Acetylcholinesterase (AChE) small molecule antagonists: fluorescence cell-based qHTS assay (AID 1347398). Also: nearly all actives have a fitted effect of over 50% in size. To be noted: Potency: AChE activity; outcome: AChE activity. Summed up: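 Read-out is Thiolite Green fluorescence at Ex/Em = 490/520 nm, formed by reaction with thiocholine released when cellular AChE in SH-SY5Y cells hydrolyzes acetylthiocholine. Compounds were preincubated 30 min at 37 C before substrate.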
On the technique in general: In qHTS, concentration-response curves come from the screen itself.

For test [4] the target is unchanged. Description: Acetylcholinesterase (AChE) small molecule antagonists: enzyme-based qHTS assay with human liver microsomes (AID 1347399). Also: nearly all actives have a fitted effect of over 60% in size. To be noted: Potency: qHTS inhibition; outcome: qHTS inhibition. Summed up: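 Recombinant human AChE (50 mU/mL in the enzyme mix) and human liver microsomes (0.25 mg/mL final) were preincubated with compound and NADPH (0.25 mg/mL final) for 30 min at 37 C. Acetylthiocholine/DTNB was then added; thiocholine was read colorimetrically after 10 min at room temperature.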
% is scaled to controls: 0 for no effect and ±100 for the full control effect.

Sequence of Acetylcholinesterase (Homo sapiens) (P22303 whole entry, looked up): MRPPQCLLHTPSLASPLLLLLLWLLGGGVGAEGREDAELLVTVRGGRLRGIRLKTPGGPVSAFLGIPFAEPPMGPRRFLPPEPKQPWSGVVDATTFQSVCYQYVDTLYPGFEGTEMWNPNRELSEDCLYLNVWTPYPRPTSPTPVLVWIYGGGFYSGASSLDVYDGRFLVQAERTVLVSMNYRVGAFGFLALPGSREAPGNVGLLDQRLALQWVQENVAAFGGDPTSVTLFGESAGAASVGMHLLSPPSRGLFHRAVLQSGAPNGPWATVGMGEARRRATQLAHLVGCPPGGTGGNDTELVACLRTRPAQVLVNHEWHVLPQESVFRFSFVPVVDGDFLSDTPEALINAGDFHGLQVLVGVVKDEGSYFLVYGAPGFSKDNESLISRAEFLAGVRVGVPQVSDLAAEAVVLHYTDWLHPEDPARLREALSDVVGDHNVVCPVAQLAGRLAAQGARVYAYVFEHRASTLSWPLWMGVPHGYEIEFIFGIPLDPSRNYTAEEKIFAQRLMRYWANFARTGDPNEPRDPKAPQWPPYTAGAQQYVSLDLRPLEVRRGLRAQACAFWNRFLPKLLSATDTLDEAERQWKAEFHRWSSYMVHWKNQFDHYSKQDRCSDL

Regarding `Oc1cccc(-c2c3nc(c(-c4cccc(O)c4)c4ccc([nH]4)c(-c4cccc(O)c4)c4nc(c(-c5cccc(O)c5)c5ccc2[nH]5)CC4)C=C3)c1`, the Potency result in test [1], in test [2], in test [3] and in test [4] was “inactive” throughout.
As to `Cc1nc2ccccc2s1`, the Potency entry in test [1], in test [2], in test [3] and in test [4] was “inactive” each time.
Take `Cc1ccc(C(=O)O)cc1[N+](=O)[O-]`: the Potency entry in test [1], in test [2], in test [3] and in test [4] was “inactive” in each case.
As to `CCCCCCC(O)CCCCCCCCCCC(=O)OC` (stereo not given), the Potency result in test [1], in test [2], in test [3] and in test [4] was “inactive” throughout.
Consider `CC/C=C\CCCCCO`, for which the Potency entry in test [1], in test [2], in test [3] and in test [4] was “inactive” in each case.
Regarding `Nc1ncnc2nc[nH]c12`, the Potency entry in test [1], in test [2], in test [3] and in test [4] was “inactive” in each case.
On to `C[C@H]1C[C@H]2[C@@H]3CCC4=CC(=O)C=C[C@]4(C)[C@H]3C(=O)C[C@]2(C)[C@@]1(O)C(=O)CO`, for which the Potency result in test [1], in test [2], in test [3] and in test [4] was “inactive” in each case.
Consider `COc1ccc(C(=O)c2cccc(O)c2)c(OC)c1`, for which the Potency entry in test [1], in test [2], in test [3] and in test [4] was “inactive” throughout.
Regarding `CC1=Nc2ccccc2C1(C)C`, the Potency entry in test [1], in test [2], in test [3] and in test [4] was “inactive” each time.
As for `O=C(Oc1ccccc1)Oc1ccccc1`, the Potency result in test [1], in test [2], in test [3] and in test [4] was “inactive” throughout.
With `O=c1c(O)c(-c2ccc(O)c(O)c2)oc2cc(O)cc(O)c12`, the Potency entry in test [1], in test [2], in test [3] and in test [4] was “inactive” in each case.
As to `OC(CCCN1CCCCC1)(c1ccccc1)c1ccccc1`, the Potency entry in test [1], in test [2], in test [3] and in test [4] was “inactive” throughout.
Take `COC(=O)C1CCC(C(=O)OC)CC1` (stereo not given): the Potency result in test [1], in test [2], in test [3] and in test [4] was “inactive” throughout.
For the molecule `O=C1OC(=O)c2ccc3c4c(ccc1c24)C(=O)OC3=O`, the Potency entry in test [1], in test [2], in test [3] and in test [4] was “inactive” each time.
On to `Oc1cn2c(n1)Nc1ccc(Cl)c(Cl)c1C2`, for which the activity, negative = inhibition in test [1] was -9.64% [at 23.6 µM] (inactive). In addition, the activity change, negative = inhibition in test [2] was 0.842% [at 23.6 µM] (inactive); in test [3] it was -3.43% [at 23.8 µM] (inactive); in test [4], 0.168% [at 23.6 µM] (inactive).
In the case of `CCOC(=O)[C@H](CCc1ccccc1)N[C@@H](C)C(=O)N1CCC[C@H]1C(=O)O`, the Potency entry in test [1], in test [2], in test [3] and in test [4] was “inactive” each time.
For the molecule `COC(=O)[C@H](Cc1ccccc1)NC(=O)[C@@H](N)CC(=O)O` (H-Asp-Phe-OMe), the Potency entry in test [1], in test [2], in test [3] and in test [4] was “inactive” in each case.
As for `CN(C)CCOCCN(C)C`, the Potency result in test [1], in test [2], in test [3] and in test [4] was “inactive” in each case.
On to `NC(=O)Cc1cccc2ccccc12`, for which the Potency entry in test [1], in test [2], in test [3] and in test [4] was “inactive” throughout.
Consider `Cn1c(=O)c2c(ncn2CC2OCCO2)n(C)c1=O`, for which the Potency entry in test [1], in test [2], in test [3] and in test [4] was “inactive” in each case.
For `[O]=[Bi]`, the activity, negative = inhibition in test [1] is 1.07% [at 10.5 µM] (inactive). The activity change, negative = inhibition was 2.59% [at 10.5 µM] (inactive) in test [2], 3.63% [at 10.5 µM] (inactive) in test [3] and -4.69% [at 10.5 µM] (inactive) in test [4].
Take `CC(C)(CO)[N+](=O)[O-]`: the Potency entry in test [1], in test [2], in test [3] and in test [4] was “inactive” throughout.
`COC(OC)C(C)c1ccccc1` (stereo not given): the Potency entry in test [1], in test [2], in test [3] and in test [4] was “inactive” each time.
For the molecule `CC[C@H]1OC(=O)[C@H](C)[C@@H](O[C@H]2C[C@@](C)(OC)[C@@H](O)[C@H](C)O2)[C@H](C)[C@@H](O[C@@H]2O[C@H](C)C[C@H](N(C)C)[C@H]2O)[C@](C)(O)C[C@@H](C)/C(=N\OCOCCOC)[C@H](C)[C@@H](O)[C@]1(C)O`, the Potency entry in test [1], in test [2], in test [3] and in test [4] was “inactive” throughout.
Turning to `CC(C)(C)C(=O)C1C(=O)c2ccccc2C1=O`, the Potency result in test [1], in test [2], in test [3] and in test [4] was “inactive” in each case.
Consider `N#Cc1cc2ccccc2c2ccccc12`, for which the Potency entry in test [1], in test [2], in test [3] and in test [4] was “inactive” in each case.
Take `CC(C)=NNC(N)=S`: the Potency entry in test [1], in test [2], in test [3] and in test [4] was “inactive” throughout.
Consider `CC(=O)OCc1ccco1`, for which the Potency result in test [1], in test [2], in test [3] and in test [4] was “inactive” throughout.
For the molecule `C/C=C(\C)C(=O)OCc1ccccc1`, the Potency entry in test [1], in test [2], in test [3] and in test [4] was “inactive” each time.
Take `CCNC(=S)NCC`: the Potency result in test [1], in test [2], in test [3] and in test [4] was “inactive” in each case.
Take `C=CCCC`: the Potency entry in test [1], in test [2], in test [3] and in test [4] was “inactive” each time.
As to `N[C@@H](Cc1c[nH]c2ccccc12)C(=O)O`, the Potency entry in test [1], in test [2], in test [3] and in test [4] was “inactive” in each case.
Take `Oc1ccc(O)c2c(O)cccc12`: the Potency entry in test [1], in test [2], in test [3] and in test [4] was “inactive” throughout.
`Nc1ccccc1Nc1ccccc1`: the Potency result in test [1], in test [2], in test [3] and in test [4] was “inactive” in each case.
Take `SC1CCCC1`: the Potency entry in test [1], in test [2], in test [3] and in test [4] was “inactive” each time.
As to `Cc1c(C(=O)O)cccc1[N+](=O)[O-]`, the Potency entry in test [1], in test [2], in test [3] and in test [4] was “inactive” each time.
As to `OCCCCl`, the Potency result in test [1], in test [2], in test [3] and in test [4] was “inactive” in each case.
In the case of `CCCCCCS`, the Potency entry in test [1], in test [2], in test [3] and in test [4] was “inactive” in each case.
For the molecule `Cc1ccccc1OCC(=O)O`, the Potency result in test [1], in test [2], in test [3] and in test [4] was “inactive” each time.
In the case of `O=S(=O)(O)c1cccc2c(S(=O)(=O)O)cccc12`, the Potency entry in test [1], in test [2], in test [3] and in test [4] was “inactive” each time.
On to `NC(CO)C(=O)NNCc1ccc(O)c(O)c1O` (stereo not given), for which the Potency result in test [1], in test [2], in test [3] and in test [4] was “inactive” in each case.
For `CCOC(=O)COC(=O)c1ccccc1C(=O)OCC`, the Potency entry in test [1], in test [2], in test [3] and in test [4] was “inactive” each time.
In the case of `O=C(c1ccc2c(c1)C(=O)OC2=O)c1ccc2c(c1)C(=O)OC2=O`, the Potency entry in test [1], in test [2], in test [3] and in test [4] was “inactive” throughout.
As for `NC(=O)NC(N)=O`, the Potency entry in test [1], in test [2], in test [3] and in test [4] was “inactive” each time.
`O=C(O)c1ccc(-n2nc(-c3ccccc3O)nc2-c2ccccc2O)cc1`: the Potency entry in test [1], in test [2], in test [3] and in test [4] was “inactive” each time.
On to `CC1=CC(=C(c2ccc(N)cc2)c2ccc(N)cc2)C=CC1=N`, for which the activity, negative = inhibition in test [1] was 0.517% [at 10.5 µM] (inactive). Further, the activity change, negative = inhibition in test [2] was 0.534% [at 10.5 µM] (inactive); in test [3] it was -4.07% [at 10.5 µM] (inactive); in test [4], 0.485% [at 10.5 µM] (inactive).
As for `CCCCCCCCCCCCCCC`, the Potency entry in test [1], in test [2], in test [3] and in test [4] was “inactive” throughout.
As to `CCCCCCCCCCC1CO1` (stereo not given), the Potency entry in test [1], in test [2], in test [3] and in test [4] was “inactive” each time.
For `CCCCCCCCOCCC#N`, the Potency result in test [1], in test [2], in test [3] and in test [4] was “inactive” each time.
`O=C(Nc1ccc(Cl)c(Cl)c1)C1CC1`: the Potency result in test [1], in test [2], in test [3] and in test [4] was “inactive” each time.
`Nc1nc(=S)c2[nH]cnc2[nH]1`: the Potency in test [1] is 21.9 µM (active) and inactive. In addition, the Potency entry in test [2], in test [3] and in test [4] was “inactive” throughout.
For the molecule `O=S1(=O)OC(c2ccc(O)cc2)(c2ccc(O)cc2)c2ccccc21`, the Potency result in test [1], in test [2], in test [3] and in test [4] was “inactive” throughout.
As to `CC(C)(C)OC=O`, the Potency entry in test [1], in test [2], in test [3] and in test [4] was “inactive” each time.
Regarding `COCCOCCOCCOC`, the Potency entry in test [1], in test [2], in test [3] and in test [4] was “inactive” in each case.
With `CCCCCCCCCCCC(=O)OC[C@@H](O)[C@H]1OC[C@H](OCCO)[C@H]1OCCO`, the Potency result in test [1], in test [2], in test [3] and in test [4] was “inactive” each time.
As to `O=C[C@H](O)[C@H](O)[C@H](O)CO`, the Potency result in test [1], in test [2], in test [3] and in test [4] was “inactive” throughout.
As for `CCCCc1ccc(Cl)cc1`, the Potency entry in test [1], in test [2], in test [3] and in test [4] was “inactive” throughout.
For `OC[C@H](Cc1cccc(O)c1)[C@H](CO)Cc1cccc(O)c1`, the Potency result in test [1], in test [2], in test [3] and in test [4] was “inactive” each time.
Regarding `CCOC(=O)CCC(=O)OCC`, the Potency entry in test [1], in test [2], in test [3] and in test [4] was “inactive” throughout.
On to `CCN(CCO)c1cccc(C)c1`, for which the Potency entry in test [1], in test [2], in test [3] and in test [4] was “inactive” in each case.
